Assay outcomes as filed in PubChem BioAssay.
VACV mCherry inh: qHTS for Stage-Specific Inhibitors of Vaccinia Orthopoxvirus: mCherry Reporter Primary qHTS | AID 720579, 2013 | 0.63% of 310,000 active | Potency, µM (top dose mostly 36.5 µM), for inactives: at the top dose activity change, negative = inhibition, usual class: inhibitors | Vaccinia virus mCherry reporter infection, fluorescence; calls by dose curve; tested in A549 cells; also: % is scaled to controls: 0 for no effect and ±100 for the full control effect; nearly all actives have a fitted effect of over 35% in size
Vaccinia Venus: qHTS for Stage-Specific Inhibitors of Vaccinia Orthopoxvirus: Venus Reporter Primary qHTS; Potency, µM (series often up to 36.5 µM), for the others: top-dose activity change, negative = inhibition, actives largely listed as inhibitors; 0.46% of 330,000 active; Vaccinia virus Venus reporter expression, fluorescence; calls by dose curve; tested in A549 cells; also: % is scaled to controls: 0 for no effect and ±100 for the full control effect; nearly all actives have a fitted effect of over 30% in size
NS1 inh: qHTS Assay for Inhibitors of Influenza NS1 Protein Function. Potency, µM (doses to about 46.1 µM), without a hit: at the top dose activity, positive = more growth. 0.4% of 270,000 active; calls by dose curve; also: actives are rising curves; nearly all actives have a fitted effect of over 50% in size
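Compounds were scored for reversing the slow growth caused by influenza A NS1 in S. cerevisiae, measured by optical density at 600 nm. Assay medium contained 2% galactose at pH 6.0; NS1-free yeast of the same strain were the positive control.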
Pf growth 96h: Primary qHTS for delayed death inhibitors of the malarial parasite plastid, 96 hour incubation. Potency, µM (top dose mostly 28.7 µM), inactives show at the top dose activity change, negative = inhibition, usual class: inhibitors. P. falciparum luciferase reporter growth, 96 h. 6.9% of 320,000 active. AID 504834, 2011; also: % is scaled to controls: 0 for no effect and ±100 for the full control effect
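Parasite growth measured via integrated firefly luciferase reporter in P. falciparum. Infected erythrocytes at 2% hematocrit, 0.05% parasitemia final were treated 96 hours at 37 C under 5% CO2, and luminescence was read.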
HCV inhibitor: qHTS Assay for Inhibitors of Hepatitis C Virus (HCV) | Potency, µM (top dose mostly 41.8 µM), without a hit: at the top dose activity change, negative = inhibition, most hits filed as inhibitors | Huh7.5.1 HCVcc-Cre infection, luciferase reporter, 44 h | 3.4% of 340,000 active | AID 651820, 2012; also: % is scaled to controls: 0 for no effect and ±100 for the full control effect
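Infectious HCV cell culture screen: compound-treated cells (1,000/well, pre-plated 4 h) are infected with HCVcc-Cre at roughly 0.5 moi and grown 44 h. Infection is quantified by luciferase signal after 15 min substrate incubation at room temperature.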
Pf growth 48h: Primary qHTS for delayed death inhibitors of the malarial parasite plastid, 48 hour incubation. P. falciparum luciferase growth in erythrocytes, 48 h. Potency, µM (series often up to 28.7 µM), for inactives: top-dose activity change, negative = inhibition, actives largely listed as inhibitors. 5.9% of 310,000 active; also: % is scaled to controls: 0 for no effect and ±100 for the full control effect
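First compound was added to culture medium, then infected red cells at 0.1% parasitemia and 2% hematocrit (final). After incubation at 37 C under 5% CO2, luciferase detection reagent was dispensed and light output recorded.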
* hit, by the source's call; i = inactive; ? = inconclusive; . = not tested or not shown; [ ] = another dose, or the depositor's remark. Only some compounds are listed: those with a hit (about 11% of all), similar ones and a draw of the others. Unless noted, calls follow the shape of the dose curve; as a rule, active = well fitted inhibition curve with a large enough effect; inconclusive = small, poorly fitted or top-dose-only effect, or another doubt; inactive = no such curve, though single readings can be large or run the other way. Potency is read from the fitted curve at half-maximal effect.

SMILES	VACV mCherry inh	Vaccinia Venus	NS1 inh	Pf growth 96h	HCV inhibitor	Pf growth 48h
CC(=O)Nc1ccc(S(=O)(=O)NCc2cccnc2)cc1	-11.7%	-7.3%	2.7%	?	35.8%	8.3%
O=C(CCc1nnc2ccc(N3CCCCC3)nn12)NCC1CCN(Cc2ccc(F)cc2)CC1	-20.8%	-11.0%	-7.5%	10.4µM*	-6.8%	?
O=C(CC1(O)C(=O)N(Cc2cccc3ccccc23)c2ccccc21)c1cccnc1 (stereo not drawn)	.	.	-4.4%	3.7µM*	?	.
CCN(CC)C(=O)Cn1cc(S(=O)(=O)CC(=O)Nc2cccc(NC(C)=O)c2)c2ccccc21	i	-12.9%	.	.	.	.
Cc1ccc(NC(=O)c2c3c(nc4ccccc24)CCC3)cc1	-3.7%	2.6%	.	-0.4%	-8.1%	?
COc1ccc(OCCn2c(=N)n(CCO)c3ccccc32)cc1	-19.9%	-7.9%	0.2%	.	-13.9%	-18.6%
CC(C)CNC(=O)c1cccc(Cn2cc(Cl)cn2)c1	-9.3%	-5.5%	-14.5%	10.4µM*	-3.0%	-4.2%
O=C(Nc1cccc(Cl)c1)Nc1ccccc1-n1ccnc1	i	4.8%	6.2%	11.7µM*	12.3%	?
CCOC(=O)C1CCN(C(=O)c2cc3c(s2)-c2ccccc2OC3)CC1	-10.9%	4.9%	-23.4%	-12.8%	5.1%	60.8%
O=C(/C=C/c1cccc([N+](=O)[O-])c1)NCCSCc1ccccc1Cl	-14.6%	-11.9%	-46.4%	2.94µM*	-5.4%	-0.4%
CCN1CCCC1CNC(=O)c1cc2c(-c3cccc(OC)c3)nn(C)c2s1 (stereo not drawn)	?	-23.4%	-3.2%	5.86µM*	?	?
O=C(Nc1nc2ccc(F)cc2s1)c1nc(S(=O)(=O)Cc2ccccc2F)ncc1Cl	-23.9%	-18.6%	.	.	.	.
Fc1ccc(/C=N/n2c(C3CCCCC3)n[nH]c2=S)cc1	.	.	0.1%	-5.5%	4.0%	5.1%
COc1ccc(CNC(=O)CN2C(=O)NC3(CCCc4sccc43)C2=O)cc1OC (stereo not drawn)	.	.	.	4.15µM*	-18.6%	?
CCCn1c(SCC(=O)Nc2cc(Cl)ccc2OC)n[nH]c1=O	.	-10.0%	13.8%	?	10µM*	.
Cc1cc(C)c(Cn2cnc(-c3ccc([N+](=O)[O-])cc3)c2)c(C)c1	i	0.0%	-2.6%	?	11.2µM*	?
O=C(CSc1ncccn1)NC(=O)Nc1ccc2c(c1)OCCO2	.	.	3.6%	94.6%	9.8%	154.8%
CCOc1ccc2nc(N3C(=O)/C(=C/c4ccccc4)NC3=S)sc2c1	1.8%	-8.7%	-17.3%	4.65µM*	?	21.0%
COc1ccccc1NC1=C(NC(C)=O)C(=O)c2ccccc2C1=O	.	.	-2.8%	?	?	3.7µM*
CN(Cc1ccccc1)C(=O)COC(=O)c1ccc(Cl)c(N)c1	i	-11.5%	7.1%	?	12.8%	46.2%
Cn1c(N)c(C(=O)COC(=O)c2ccc3c(c2)OCCO3)c(=O)n(C)c1=O	-5.8%	2.4%	-18.9%	0.0%	-2.6%	26.0%
COc1ccc(CN(C)C(=O)c2ccc(NS(=O)(=O)c3ccc4[nH]c(=O)[nH]c4c3)cc2)c(OC)c1	-10.2%	-7.1%	9.0%	?	20.0%	6.9%
COc1ccc(CN2C(=O)c3cccnc3C2=O)cc1S(=O)(=O)NC1CCCCC1	.	.	-4.9%	13.1µM*	-20.4%	22.1%
Cc1ccc2oc(C(=O)N(C)Cc3cnccn3)c(C)c2c1	i	-9.2%	3.3%	?	-7.5%	2.94µM*
COc1ccc(NC(=O)CNC(=O)Cn2cnc3sc(C)c(C)c3c2=O)cc1OC	-24.0%	-8.5%	-1.5%	10.4µM*	21.3%	0.7%
SMILES	VACV mCherry inh	Vaccinia Venus	NS1 inh	Pf growth 96h	HCV inhibitor	Pf growth 48h
COc1cccc(-c2cc(N3C(=O)Nc4ccccc4N3O)n[nH]2)c1	i	-5.5%	9.2%	6.2%	8.8%	19.7%
Cc1ccccc1OCC(=O)Nc1ccc(S(=O)(=O)N2CCCC2)cc1	-19.7%	-1.5%	.	?	?	?
COC(=O)c1ccc2nc(-c3ccc(C#N)cc3)c(Cc3ccsc3)n2c1	-5.1%	-3.2%	.	.	.	.
Cc1ccc(CNC(=O)c2ccc3c(O)c(S(=O)(=O)c4ccccc4)c(=O)[nH]c3c2)cc1	-11.5%	1.4%	.	.	.	.
CCCCCOc1ccc(CSC(=N)N)cc1[N+](=O)[O-]	.	?	6.2%	0.465µM*	?	?
CCCCCCCCOC(=O)C[N+](C)(C)C/C=C(/C)Cl	.	.	-0.6%	4.15µM*	-3.8%	2.62µM*
COc1ccccc1-c1cccc([C@@H]2C[C@H]3[C@H](CON3C)CN2Cc2cc(Cl)cc(Cl)c2)c1	-21.0%	4.4%	.	.	?	.
S=C(NC1CCCCC1)N1CCOCCOCCN(C(=S)NC2CCCCC2)CCOCC1	i	-13.2%	4.6%	4.65µM*	19.6%	11.7µM*
Cc1cccc(CCNC(=O)CCS(=O)(=O)c2cc3c(cc2C)NC(=O)CO3)c1	14.1%	-9.2%	-8.2%	?	-21.9%	7.0%
CCCCCCCN(C(=O)CCl)c1cccc(C)c1	-18.2%	-9.7%	-0.8%	?	12.6µM*	-14.3%
Cc1ccc(S(=O)(=O)/N=C2/C=C(Sc3ncn[nH]3)C(=O)c3ccccc32)cc1	2.82µM*	7.08µM*	-31.5%	16.5%	3.98µM*	1.47µM*
CC(C)Cn1nc(C(=O)N2CCc3ccccc32)c2ccccc2c1=O	i	-16.8%	.	?	?	?
CC/C(=N\NC(=O)c1ccccc1O)c1c(O)n(C2CCCCC2)c(=O)[nH]c1=O	.	.	-7.6%	11.7µM*	2.1%	?
Cc1ccc(OCCN2CCN(c3ncnc4sc(C)c(C)c34)CC2)cc1	.	.	-8.7%	?	2.51µM*	.
COc1ccc(Nc2nc(N)c([N+](=O)[O-])c(N3CCCC3)n2)cc1	.	.	-6.6%	13.1µM*	?	?
CN1/C(=C/C=C(/C#N)C(N)=O)C(C)(C)c2ccccc21	?	?	-17.0%	?	?	?
COc1cc(Nc2ccccn2)cc(C(=O)Nc2cccc(C(F)(F)F)c2)c1	?	?	-116.2%	25.5%	?	?
O=c1c(-c2ccccc2)coc2c(CN3CCCCC3)c(O)ccc12	.	.	6.0%	?	1.2%	?
Cc1cccc(C)c1Nc1nnc(SCC(=O)NC(=O)c2cccn2C)s1	-16.0%	?	-3.9%	18.0%	7.1%	8.4%
O=C(CC1CC2CCC1C2)N1CCN(S(=O)(=O)c2ccccc2C(F)(F)F)CC1 (stereo not drawn)	.	.	.	?	?	11.7µM*
O=C(NC1CCCCCC1)c1cc(S(=O)(=O)N2CCCCC2)ccc1N1CCOCC1	i	-0.7%	.	?	5.7%	11.7µM*
